# ERK EGF inh: EGF-driven ERK pathway inhibition; HEK293-V1b, EGF-stimulated phospho-ERK AlphaScreen; 0.41% of 130,000 active; Potency, µM (series often up to 11.5 µM), without a hit: top-dose activity change, negative = inhibition, usual class: inhibitors; AID 1454;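 also: potency is read from the fitted curve at half-maximal effect; plate controls were stimulated vehicle wells for no effect and unstimulated vehicle basal for full effect; nearly all actives have a fitted effect of over 55% in size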
#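 V1b-HEK293, 1% FBS o/n; cpd 30 min 37C; EGF 25 nM final, 5 min; lyse 10 min; AlphaScreen beads 5 h RT. Normalized DMSO basal vs EGF max; Hill AC50.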
# ERK pERK EGF: reduces EGF-stimulated ERK phosphorylation in HEK293 cells; 60% of 60 active; shares compounds with ERK EGF inh; HEK293 EGF-stimulated ERK phosphorylation, AlphaScreen; Potency, µM (titrated, usually from 57.5 µM), inactives show at the highest dose activity change, negative = inhibition, hits mostly inhibitors
# c-Raf inh: c-Raf inhibition, ERK pathway follow-up; shares compounds with ERK EGF inh; c-Raf kinase inhibition, homogeneous biochemical assay; activity change, negative = inhibition, % at 76.9 µM; 70 tested, under 10 active
# MEK1 kinase inh: ERK pathway inhibitors follow-up: human MEK1 kinase inhibition. shares compounds with ERK EGF inh. homogeneous MEK kinase activity assay, ERK pathway. Potency, µM (doses to about 76.9 µM), without a hit: top-dose activity change, negative = inhibition, actives largely listed as inhibitors. 70 tested, under 10 active
# Numbers without * were called inactive; ? = inconclusive; [ ] = remark or other dose. The full list was thinned out, with hits kept by preference. Calls follow the shape of the dose curve; as a rule, active = well fitted curve in the direction sought with a large enough effect; inconclusive = small, poorly fitted or top-dose-only effect, or another doubt; inactive = no such curve, though single readings can be large; an effect the other way counts as inactive or inconclusive.
SMILES,ERK EGF inh,others
COc1ccc([C@H]2c3cc(OC)c(OC)cc3C[C@@H](C)[C@@H]2C)cc1OC,-6%,
CN1/C(=C\C(=O)Nc2cccc(Cl)c2)C(C)(C)c2ccccc21,8%,
CCc1c(C)nc2ncnn2c1Nc1ccc(C)c(C)c1,22µM*,
CS/C(=N\S(=O)(=O)c1cccs1)Nc1ccc(F)cc1,-3%,
Cn1cnnc1Sc1cc(N2CCN(S(=O)(=O)c3ccc4ccccc4c3)CC2)ccc1[N+](=O)[O-],0%,
C=C(C)C(=O)/C=C/C=C/c1ccccc1,-21%,
COCCNc1nc(C)nc2c1nc(-c1ccccc1)n2CCN1CCCC1,-3%,
O=C1C=CC2=C3c4cc(O)c(O)cc4C[C@@]3(O)COC2=C1,1%,
